Shown are actives, neighbours in structure and some others; about 3.8% of the full set was active somewhere.
esBAF inh = SWI/SNF esBAF complex inhibition | reporter increase, % at 12.5 µM | 350,000 compounds, 2% hits | mouse ES cells, Bmi1-luciferase knock-in reporter, 24 h; 100% = twice the neutral-well signal; in the data active means activation above about 40%; inconclusive means no clear call, values can overlap the other calls;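 further: 0% = median of the plate's neutral control wells and 100% = double that signal; a rise in the Bmi1 reporter signal indicates esBAF inhibition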
HSF-1 act = increases HSF-1 driven luciferase reporter signal. NIH3T3-HGL HSF-1 luciferase reporter, MG132, 8 h; 100% = twice DMSO control signal. 300,000 compounds, 1.7% hits. activation, % at 9 µM;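 active means mean replicate activation of at least 50% with a set share of replicates each reaching 50%; inconclusive means only one of those two conditions met; inactive means mean below 50% and too few replicates reaching it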;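 further: 0% = median of the neutral control wells and 100% = twice that signal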
HSF1 inhib = HSF1 inhibition; activity change, negative = inhibition, % at 7.5 µM (by protocol); 300,000 compounds, 0.77% hits; NIH3T3-HGL HSE-luciferase, MG132-induced, luminescence 8 h; stronger effect = lower value;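 active means more than half of replicate wells show activity change below -50%, luminescence cut by over half; inconclusive means some wells, but at most half, below -50%; inactive means no replicate well below -50%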;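 further: luciferase reports HSF-1 transcriptional activity via heat shock element; 0% = median of DMSO wells and -100% = zero luminescence signal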
MITF act = MITF TRPM1 promoter activation in melanoma cells. 300,000 compounds, 0.75% hits. AID 588334. activation, % at 12.5 µM. SK-MEL-5 TRPM1-promoter luciferase, 24 h; % of positive control, neutral wells = 0;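 active means mean activation of at least 80% with every replicate also reaching 80%; inconclusive means mean reaches 80% but some replicate falls short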;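 further: 0% = neutral control wells and 100% = parthenolide positive control wells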
Wnt bcat act = Wnt/beta-catenin pathway activation; Wnt/beta-catenin reporter cell assay, activator, plate reader; activation, % at 9.35 µM; 300,000 compounds, 1.2% hits; AID 743398; in the data active means activation above about 30%, passing the limit was not always enough; inconclusive means no clear call, values can overlap the other calls;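 further: 0% = neutral control wells and 100% = positive control wells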
* hit, by the source's call; ? = inconclusive; · = not tested or not shown.

SMILES | esBAF inh | HSF-1 act | HSF1 inhib | MITF act | Wnt bcat act
COc1ccc(NC(=O)N[C@@H]2CC[C@@H](CC(=O)NC3CCC3)O[C@H]2CO)cc1 | 0 | · | · | · | ·
NC(=O)Nc1ccc(C(=O)OCC(=O)N(Cc2ccccc2)C2CCS(=O)(=O)C2)cc1 (stereo not drawn) | -2 | -20 | -20 | -11 | -1
COc1ccc(-c2cc(C(=O)N3CCCC3)no2)cc1OC | 67* | 23 | 16 | 36 | 20
C[C@@H]1CCCCO[C@@H](CN(C)C(=O)Cc2ccccc2)[C@@H](C)CN([C@H](C)CO)C(=O)c2cc(NC(=O)c3ccncc3)ccc2O1 | 1 | · | · | · | ·
Fc1ccc(N/N=C/C=C/c2ccccc2)c(F)c1 | 51* | 23 | 23 | 46 | 12
Cc1noc(C)c1NC(=O)N[C@H]1CC[C@@H](CC(=O)Nc2ccc(-c3ccccc3)cc2)O[C@H]1CO | -12 | · | · | · | ·
CC(=O)NC(=S)Nc1cccc2ccc(C)nc12 | · | -2 | 0 | · | -6
COc1ccc(C(=O)Nc2ccc3c(c2)nc(CN2CCN(C(C)=O)CC2)n3C)cc1 | -6 | 10 | 5 | 7 | 1
Cc1cccc(C(C)C)c1NC(=O)COC(=O)c1cccc(S(=O)(=O)N2CCc3ccccc3C2)c1 | · | 56* | 17 | 1 | -3
COc1ccc(C(=O)N[C@H](C(=O)Nc2nc3c(s2)CCCC3)C(C)C)cc1 | 65* | 42 | 30 | 61 | 38*
CC(=O)c1csc(Nc2ccccc2Cl)n1 | · | 17 | 3 | · | 1
CCOC(=O)C1CCCN(C(=O)CSc2nc(C)cc(C)n2)C1 (stereo not drawn) | -2 | -46 | -31 | -18 | 0
C=CCn1c(SCC(=O)NCC)nnc1-c1cc2c(s1)CCC(CC)C2 (stereo not drawn) | 46* | 30 | 19 | 38 | -3
C=CCNc1cc(C)oc(=O)c1C(=O)CCC | -4 | -72 | -68* | 11 | ·
C[C@@H]1CN([C@@H](C)CO)C(=O)c2cc(NC(=O)Cc3ccccc3)ccc2O[C@@H](C)CCCCO[C@@H]1CN(C)S(=O)(=O)c1cccs1 | 1 | · | · | · | ·
C[C@H]1CN([C@@H](C)CO)C(=O)c2cc(NC(=O)Nc3cccc4ccccc34)ccc2O[C@@H]1CN(C)C(=O)Nc1ccc(C(F)(F)F)cc1 | -1 | · | · | · | ·
Cc1ccccc1-c1ccc2c(c1)O[C@H](CN(C)C(=O)Nc1ccc(C(F)(F)F)cc1)[C@H](C)CN([C@@H](C)CO)S2(=O)=O | 4 | · | · | · | ·
Nc1c(-c2ccccc2)cnn1-c1ccc(C(=O)O)cc1 | 17 | 9 | 3 | 41 | ·
Cc1cccc(-n2cc(-c3ccc([N+](=O)[O-])cc3)[nH]c2=S)c1 | 32 | 71* | 28 | -1 | -1
O=C(N/N=C1\CC(c2ccccc2)Oc2ccccc21)c1cccnc1 (stereo not drawn) | · | 13 | 12 | -5 | 1
C[C@@H]1CN([C@H](C)CO)C(=O)c2cc(NC(=O)C3CCCCC3)ccc2O[C@@H]1CN(C)Cc1ccc(Cl)c(Cl)c1 | 2 | · | · | · | ·
COCC(=O)Nc1ccc2c(c1)OC[C@@H](C)N(Cc1ccccc1OC)C[C@@H](C)[C@H](OC)CN(C)C2=O | -2 | · | · | · | ·
CCCN(C)C[C@@H]1Oc2ncc(C#Cc3ccc(OC)c(OC)c3)cc2C(=O)N([C@H](C)CO)C[C@@H]1C | -1 | · | · | · | ·
CC(C)COc1ccc(C(=O)Nc2ccccc2[N+](=O)[O-])cc1 | · | 38 | 17 | 49 | 80*
C[C@H]1CN([C@@H](C)CO)S(=O)(=O)c2ccc(-c3cccnc3)cc2O[C@@H]1CN(C)Cc1cccnc1 | 4 | · | · | · | ·
SMILES | esBAF inh | HSF-1 act | HSF1 inhib | MITF act | Wnt bcat act
CC(O)(c1cccnc1)c1nc(-c2ccc3ccccc3c2)cs1 (stereo not drawn) | 57* | · | · | · | -3
COc1ccc(CCC(=O)Nc2cnc3ccccc3c2)cc1 | ? | 27 | 6 | 32 | 7
O=C(O)c1ccccc1NN=Cc1ccccc1 | · | · | · | 40 | 61*
Cc1ccc(-c2nnc(CCC(=O)N(C)Cc3nccs3)o2)s1 | 44* | 18 | 7 | 40 | 4
O=C(Nc1ccccc1)C1=C[C@H](c2ccc3c(c2)OCO3)C[C@H](OCCCCO)O1 | 48* | 12 | 9 | 30 | 10
COc1ccc(C(=O)NC(=S)NC(C)(C)C)cc1Br | 59* | 14 | 10 | 48 | 1
COc1ccc(C(=O)/C=C/c2ccc(OC)cc2OC)c(O)c1 | 88* | 21 | 6 | 93* | 1
CCOC(=O)COc1ccc(/C=C2/SC(=Nc3ccccc3)N(Cc3cccnc3)C2=O)cc1OC | -1 | 64* | 28 | -7 | 0
CC(=O)N(C)C[C@H]1Oc2cc(C#Cc3ccc(F)cc3)ccc2S(=O)(=O)N([C@@H](C)CO)C[C@@H]1C | 4 | · | · | · | ·
Cc1c(/C(O)=C2/C(=O)C(=O)N(Cc3cccnc3)C2c2cccs2)cnn1-c1ccccc1 (stereo not drawn) | 46* | -68 | -64* | 53 | -3
C[C@H]1CN([C@@H](C)CO)C(=O)c2ccccc2-c2ccccc2CO[C@@H]1CN(C)C(=O)Nc1ccccc1C(F)(F)F | -1 | · | · | · | ·
CCCc1nc2oc3c(NCC(C)O)ncnc3c2c2c1CCCC2 (stereo not drawn) | · | 24 | -1 | · | 38*
COc1ccc(CN(C)Cc2c(O)ccc3cc(Br)ccc23)cc1OC | -9 | 114* | 87 | 0 | -2
O=C(C[C@H]1CC[C@@H]2[C@H](COC[C@H](O)CN2C(=O)C2CC2)O1)NCc1ccncc1 | -2 | · | · | · | ·
COc1ccc(S(=O)(=O)Nc2ccc3c(c2)C(=O)N([C@H](C)CO)C[C@H](C)[C@@H](CN(C)C(=O)Nc2ccccc2)OCCCC[C@@H](C)O3)cc1 | -4 | · | · | · | ·
COc1cccc(-c2nc3n(n2)CCc2ccccc2-3)c1 | 36 | · | · | · | 64*
Cc1ccc(S(=O)(=O)N(C)C[C@@H]2OCCCC[C@H](C)Oc3ccc(NC(=O)Nc4ccc(C(F)(F)F)cc4)cc3C(=O)N([C@@H](C)CO)C[C@H]2C)cc1 | 0 | · | · | · | ·
O=[N+]([O-])c1ccc(Nc2ccc3ccccc3c2)nc1 | 96* | 40 | 22 | 80 | 0
COc1ccc(-c2csc(NC(=S)NC(=O)c3ccco3)n2)cc1 | 3 | 52* | 29 | 5 | 10
Cc1cc2occ(CC(=O)NCc3cccs3)c2cc1C(C)C | · | 62* | 12 | 1 | 0
O=C(c1cc(COc2ccc3c(c2)CCCC3)on1)N1CCCC1 | 68* | 18 | 31 | 124* | 1
C[C@@H]1CN([C@H](C)CO)C(=O)c2cc(-c3ccc(C#N)cc3)cnc2O[C@H]1CN(C)C(=O)CN(C)C | 3 | · | · | · | ·
COc1ccc(CN(C(=O)c2cc3ccccc3oc2=O)C2CCS(=O)(=O)C2)cc1OC (stereo not drawn) | 62* | 56* | 23 | 73 | 22
CCN(C(=O)c1cc2c(=O)n3ccccc3nc2n1C)C1CCCCC1 | 38 | 27 | 9 | 26 | 8
CCCc1ccc2oc(C(=O)NCCc3cnn(C)c3)c(C)c2c1 | 47* | 40 | 40 | 68 | 30
COC(=O)c1c(C)[nH]c(C(=O)/C=C/c2cccc(Cl)c2)c1C | · | 356* | 267 | 57 | ·

Screening data as filed in PubChem.
